Compounds with a hit are over-represented: about 1.2% of the library has one in this group of screens.
EBV gp42 block – EBV gp42 inhibition. inhibition, % (tested at 21.74 µM). Fluorescence polarization binding assay, mP read-out. actives 0.42% (n = 220,000). Q1HVG2; in the data active means inhibition above about 50%
L929 necroptosis – blocks zVAD induced death of L929 cells | L929 zVAD necroptosis rescue, ATP luminescence, 24 h; with zVAD 60 µM | viability rescue, % at 10 µM | actives 0.38% (n = 220,000);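 active means activation, scaled between plate controls, above about 75%, limit read from the data; inactive means activation under that limit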;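 further: 0% = zVAD with DMSO and 100% = DMSO alone without zVAD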
eIF4E-4G inh – inhibitors of eIF4E and eIF4G interaction in translation initiation; TR-FRET eIF4E-eIF4GI(517-606) binding, 2 h; inhibition, % at 21.7 µM; actives 0.37% (n = 220,000); AID 782;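 active means inhibition above about 30%, limit read from the data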;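 further: 0% = full FRET control wells and 100% = background wells lacking eIF4GI fragment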
Target sequence (P63073 whole entry, looked up, the tested form may be a part): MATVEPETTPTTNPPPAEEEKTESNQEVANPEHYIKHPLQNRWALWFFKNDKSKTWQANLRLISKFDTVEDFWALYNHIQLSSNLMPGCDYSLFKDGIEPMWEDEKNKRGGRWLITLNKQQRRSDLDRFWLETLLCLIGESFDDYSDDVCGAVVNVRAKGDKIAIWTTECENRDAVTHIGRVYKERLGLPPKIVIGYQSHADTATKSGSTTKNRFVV
Target sequence (Q04637 whole entry, looked up, the tested form may be a part): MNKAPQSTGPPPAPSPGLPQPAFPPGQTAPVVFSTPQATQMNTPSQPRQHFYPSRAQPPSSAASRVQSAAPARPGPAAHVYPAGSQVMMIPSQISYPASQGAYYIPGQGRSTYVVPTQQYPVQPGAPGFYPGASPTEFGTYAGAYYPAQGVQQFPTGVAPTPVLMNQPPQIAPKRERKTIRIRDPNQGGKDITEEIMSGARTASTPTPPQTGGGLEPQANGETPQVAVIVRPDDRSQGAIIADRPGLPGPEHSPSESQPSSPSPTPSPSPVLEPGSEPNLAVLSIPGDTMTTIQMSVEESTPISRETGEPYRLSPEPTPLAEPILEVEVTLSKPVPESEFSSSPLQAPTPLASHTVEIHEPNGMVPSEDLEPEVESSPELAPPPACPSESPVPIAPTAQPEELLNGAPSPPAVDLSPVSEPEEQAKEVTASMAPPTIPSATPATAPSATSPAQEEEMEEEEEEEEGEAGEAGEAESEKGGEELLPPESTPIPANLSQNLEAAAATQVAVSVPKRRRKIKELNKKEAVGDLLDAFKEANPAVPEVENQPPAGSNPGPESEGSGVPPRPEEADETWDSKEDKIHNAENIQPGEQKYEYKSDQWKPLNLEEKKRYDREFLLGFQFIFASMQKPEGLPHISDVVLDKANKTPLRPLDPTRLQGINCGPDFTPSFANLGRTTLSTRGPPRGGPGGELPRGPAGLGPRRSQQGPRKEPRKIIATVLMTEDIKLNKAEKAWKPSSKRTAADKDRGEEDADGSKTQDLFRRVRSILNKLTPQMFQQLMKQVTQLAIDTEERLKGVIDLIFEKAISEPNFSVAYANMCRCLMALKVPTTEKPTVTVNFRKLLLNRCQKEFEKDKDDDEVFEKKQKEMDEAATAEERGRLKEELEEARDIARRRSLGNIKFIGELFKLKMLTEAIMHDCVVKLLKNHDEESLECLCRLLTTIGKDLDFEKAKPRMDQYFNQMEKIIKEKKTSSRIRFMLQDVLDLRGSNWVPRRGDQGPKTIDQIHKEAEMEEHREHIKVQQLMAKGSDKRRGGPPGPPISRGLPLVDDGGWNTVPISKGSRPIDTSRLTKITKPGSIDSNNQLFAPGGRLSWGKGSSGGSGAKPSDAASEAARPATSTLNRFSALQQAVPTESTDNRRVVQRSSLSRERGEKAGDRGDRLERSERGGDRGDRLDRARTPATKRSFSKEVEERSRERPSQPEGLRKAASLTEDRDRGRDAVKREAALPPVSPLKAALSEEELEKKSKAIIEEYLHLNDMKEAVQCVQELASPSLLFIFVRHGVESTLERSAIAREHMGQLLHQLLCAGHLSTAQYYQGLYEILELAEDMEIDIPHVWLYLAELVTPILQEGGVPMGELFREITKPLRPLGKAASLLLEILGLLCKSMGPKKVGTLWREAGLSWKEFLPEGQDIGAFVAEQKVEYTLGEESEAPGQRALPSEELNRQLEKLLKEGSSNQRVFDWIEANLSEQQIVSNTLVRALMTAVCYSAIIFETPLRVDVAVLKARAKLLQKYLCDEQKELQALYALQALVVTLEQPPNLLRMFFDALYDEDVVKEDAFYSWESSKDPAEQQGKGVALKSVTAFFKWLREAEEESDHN
TNF necrop inh – blocks TNF-alpha induced death of Jurkat FADD-/- cells. Jurkat FADD-/- TNF necroptosis rescue, ATP luminescence, 24 h; 0 = TNF only, 100 = no-TNF cells. activation (protection from cell death), % at 10 µM. actives 0.068% (n = 220,000). AID 463075;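 active means activation, meaning protection from cell death, of at least 50% relative to plate controls; inactive means activation below 50%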;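 further: necroptosis triggered by 40 ng/mL TNF-alpha added together with compound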
zVAD death conf – confirmed blocker of zVAD induced death in L929 cells; shares compounds with L929 necroptosis; L929 zVAD-induced necroptosis rescue, ATP luminescence, 24 h; activation (protection from necroptosis), % at 10 µM; actives 16% (n = 760);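 active means mean protection from necroptosis of at least 50% over duplicate tests; inactive means mean protection below 50%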;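 further: 0% = cells with zVAD alone and 100% = vehicle cells without zVAD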
An asterisk follows results filed as active; / = no result given; ! = repeats disagree; [ ] = dose if it differs, or a comment.

SMILES	EBV gp42 block	L929 necroptosis	eIF4E-4G inh	TNF necrop inh	others
N#CC(C#N)=Cc1ccc(-c2ccccc2F)o1	101.3*	0.6	-4.6	-3.8
Cc1cc2c(C(C)C)c(O)c(O)c(C=O)c2c(O)c1-c1c(C)cc2c(C(C)C)c(O)c(O)c(C=O)c2c1O	15.1	3.8	33.4*[fluorescence artefact?]	-3.7
COc1ccc(N=Cc2c(O)n(Cc3ccccc3)c(=S)[nH]c2=O)c(OC)c1	89.8*	0.3	6.5	-12.2
CCOc1ccc(-n2c(O)c(C=NCCN(CC)CC)c(=O)[nH]c2=O)cc1	-30.6	0.0	0.0	-1.5
N#CC1(c2ccccc2)CCN(C2CC(=O)N(c3ccc4c(c3)OCO4)C2=O)CC1 (stereo not given)	-3.0	2.4	-1.3	0.2
Cc1c2ccncc2c(C)c2c1[nH]c1ccccc12	112.6*	43.7	23.0	-28.6
Cc1ccc(-c2nn(Cc3ccccc3)cc2C=O)cc1	-11.4	1.7	-5.5	1.9
O=c1[nH]c(=S)n(C2CCCCC2)c(O)c1/C=N/N1CCOCC1	-22.3	0.8	5.0	-3.3
c1ccc(C2CC3CC4(CCCC4)N2O3)cc1 (stereo not given)	-4.9	30.2	0.0	94.0*
O=C1Nc2ccccc2/C1=C/c1cnc[nH]1	-7.7	85.5*	-1.4	-21.6	zVAD death conf=78.6*
O=C1c2ccccc2C(=O)N1Cc1nc2ccccc2c(=O)n1-c1ccccn1	-16.1	-0.2	31.1*	-0.8
O=c1cc(C(F)(F)F)c2cc3c4c(c2o1)CCCN4CCC3	149.6*	0.4	-1.1	-2.2
COc1ccc(CN2CCN(c3ccccc3)CC2)c(C)c1C	-19.2	-0.1	-3.0	2.1
Cc1cc(C)cc(-n2c(O)c(C=Nc3ccc(N4CCOCC4)cc3)c(=O)[nH]c2=S)c1	58.5*	0.8	2.7	-2.8
CN1C(=O)C(Cc2c[nH]c3ccccc23)C(=O)N(C)C1=O	104.5*	-0.1	9.6	-1.3
CCCCCCNC(=O)N[C@@H](Cc1ccc(O)cc1)C(=O)NCCC[C@H]1CN2C(=NC[C@H]2C)N1CC1CCC1	-22.1	0.8	8.2	1.2
CCCC(=O)NC(Oc1ccc(C(C)=O)cc1)C(Cl)(Cl)Cl (stereo not given)	62.9*	1.7	4.0	0.4
C[C@H]1C[C@@H](C)C(=O)[C@@H]([C@H](O)CC2CC(=O)NC(=O)C2)C1	-17.2	77.2*	-0.9	-1.5	zVAD death conf=79.8*
CC(C)(O)[C@H]1O[C@H]2CC[C@@]3(C)[C@@](O)(CC[C@H]4Cc5c([nH]c6ccccc56)[C@@]43C)C2=CC1=O	53.5*	2.9	5.4	0.1
CC(C)(C)N(NC(=O)c1ccccc1)C(=O)c1ccccc1	2.3	-0.3	1.5	-3.1
O=C1NC(=O)C(=Cc2cc3c(cc2[N+](=O)[O-])OCO3)C(=O)N1	-19.4	1.0	2.2	-0.6
CCOP(=O)(OCC)c1cc(C)c(O)c(C(C)(C)C)c1	5.2	-0.7	-2.9	0.0
Cc1ccc(N2C(=O)NC(=O)/C(=C/c3ccoc3)C2=O)cc1	10.2	0.3	35.3*	5.3
CN1C(=O)C(Cc2cccc3ccccc23)C(=O)N(C)C1=O	-7.0	1.5	7.8	-1.7
CC1CCSP(=O)(Oc2ccccc2)O1 (stereo not given)	4.0	1.0	-3.9	1.9
SMILES	EBV gp42 block	L929 necroptosis	eIF4E-4G inh	TNF necrop inh	others
CCC(=NCc1cccnc1)c1c(O)n(-c2ccccc2)c(=O)[nH]c1=O	-15.7	0.3	32.1*	1.4
O=c1[nH]c(=O)n(Cc2ccccc2)c(O)c1/C=C1\C=Nc2ccccc21	89.9*	0.9	10.0	0.0
Cc1ccc(C2=NN(CCC(=O)N3CCC4(CC3)OCCO4)C(=O)CC2)cc1	-11.9	-0.2	2.0	-0.7
O=c1[nH]c(=S)n(-c2ccc(Br)cc2)c(O)c1C=Nc1ccc(N2CCOCC2)cc1	85.7*	1.1	3.6	-2.5
Cc1ccc(-c2nn(Cc3ccccc3)cc2C(=O)O)cc1	1.3	-0.2	95.6*	-0.7
Cc1cccc(N2CCc3c2nc2ccccc2c3N)c1	-4.0	0.0	94.4*![fluorescence artefact?]	0.6
CCCCCCNC(=O)N[C@H](Cc1ccc(O)cc1)C(=O)NCCC[C@H]1CN2C(=NC[C@H]2CCC)N1CC1CCC1	-24.1	-0.7	55.8*	1.4
CCOP(=O)(OCC)C1(C(=O)O)CCCC1	-13.9	2.1	-1.0	4.4
O=C1NC(=O)C2=Cc3ccc(O)cc3OC2(O)N1 (stereo not given)	89.9*	-0.3	4.2	0.3
O=c1[nH]c(O)c(Cc2ccc3c(c2)OCO3)c(=O)[nH]1	2.7	-0.5	2.8	0.4
O=C(O)c1cccc2c1NC(c1cccc([N+](=O)[O-])c1)C1CC(Sc3ccccc3[N+](=O)[O-])C(Cl)C21 (stereo not given)	10.1	1.4	34.8*	-1.2
COC(=O)C1=CCCN(C)C1	-23.3	-0.7	1.2	1.7
Cc1cc(C=C2C(=O)NC(=S)NC2=O)c(C)n1-c1ccc2c(c1)OCO2	60.6*	-1.0	2.3	-6.3
CC[N+](CC)(CC#CCO)CC#Cc1ccccc1	1.6	0.6	-5.8	-0.1
O=P1(NCCCn2cc[n+](Cc3nc4ccccc4[nH]3)c2)C=C(c2ccccc2)OC(c2ccccc2)=C1	-13.8	0.4	-11.9	2.6
Nc1ccc2nonc2c1[N+](=O)[O-]	193.8*	1.0	0.5	0.3
N#CC(C#N)=Cc1ccc(-c2ccccc2)o1	-68.2	1.2	-2.3	0.1
CC1=CC(=O)NP(=O)(Oc2ccc3ccccc3c2)N1 (stereo not given)	-23.8	-0.6	80.6*	-0.3
CCN(CC)c1ccc(N=Cc2c(O)n(-c3ccc(OC)cc3)c(=O)[nH]c2=O)cc1	101.6*	-0.7	-8.9	-2.1
Cc1ccnc(-n2c(C)nc3ccccc3c2=O)c1	-3.8	-0.9	-0.1	-0.5
Cc1cccc(N2C(=O)NC(=O)/C(=C/c3cc4c(cc3[N+](=O)[O-])OCO4)C2=O)c1	83.2*	1.2	3.5	-0.3
c1ccc(-c2[nH]c(-c3ccccc3)[n+](CC3CO3)c2-c2ccccc2)cc1 (stereo not given)	56.8*	-0.2	-1.2	-0.4
CCC1(CC)C(=O)NC(=Nc2cccc(C(F)(F)F)c2)NC1=O	-1.3	-0.3	2.0	-2.6
C=C1C/C(=C/C)C(=O)O[C@@H]2CCN3CC=C(COC(=O)[C@]1(C)O)[C@H]23	-17.0	-0.8	-2.5	4.5
Cc1ccc(N2C(=O)NC(=O)/C(=C/c3cnn(-c4ccc(C)cc4)c3)C2=O)cc1	-28.5	0.2	-1.7	0.1
SMILES	EBV gp42 block	L929 necroptosis	eIF4E-4G inh	TNF necrop inh	others
N/C(=N\N=C/c1ccc(-c2ccc(O)c(C(=O)O)c2)o1)N[N+](=O)[O-]	31.9	-0.2	33.3*[fluorescence artefact?]	-4.2
COC(=O)CCCCC1SCC(NC(=O)c2ccccc2)C1Cl (stereo not given)	53.0*	2.6	-3.3	2.5
COC(=O)C(O)(c1ccc(NC(=O)c2ccccc2)cc1)C(F)(F)F (stereo not given)	-11.0	0.4	2.8	0.8
O=[N+]([O-])c1cc([As](=O)(O)c2ccc(O)c([N+](=O)[O-])c2)ccc1O	-12.8	-0.3	4.3	-0.3
CNC(=O)O/N=C/c1nn(C(=O)C(C)(C)C)cc1Br	-4.0	1.1	1.6	4.1
Cc1ccccc1C(=O)NC(Oc1ccccc1)C(Cl)(Cl)Cl (stereo not given)	-7.9	/	-3.8	0.2
CCCC(CCC)C(=O)OC[N+](C)(C)CCOC(=O)C(O)(c1ccccc1)C1CCCC1 (stereo not given)	-9.1	-1.5	-0.1	-0.1
c1nc2nc3c(c(N4CCNCC4)n2n1)CCCC3	-14.7	-0.4	0.9	0.3
Cn1cnnc1Sc1cc(N2CCNCC2)ccc1[N+](=O)[O-]	-1.0	0.2	0.9	5.1
c1ccc2c(c1)[nH]c1cnccc12	-5.3	4.3	2.8	-2.1

Source: PubChem (several laboratories)
